The source of these data is PubChem BioAssay (NCI).

This is part of a sample that, as a whole, favours compounds with a hit. Of some 79,000 tested, about 15% had one in any assay. A number with no mark means an inactive call. Active and inactive are the calls of the source. Rule as the data show it: active = growth inhibition above about 70%; inactive = the rest.

The nature of experiment [1]: NCI Yeast Anticancer Drug Screen. Data for the rad50 strain (AID 155).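 Also: 0% = growth of vehicle-only cultures of the same strain.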 Conditions: S. cerevisiae rad50 strain growth inhibition, active compounds read high; at 50.0 µM unless noted. In short, it runs like this: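 Yeast carrying a defined DNA repair defect were exposed to test compounds, and growth was compared with vehicle-treated controls to give percent inhibition.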
Experiment [2] in a line: NCI Yeast Anticancer Drug Screen. Data for the mec2-1 strain (AID 157). Conditions: S. cerevisiae mec2-1 strain, active compounds read high; at 50.0 µM unless noted. In short, it runs like this:
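Mutant yeast (mec2-1) grown with compound; growth inhibition relative to vehicle control reported.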

The nature of experiment [3]: NCI Yeast Anticancer Drug Screen. Data for the sgs1 mgt1 strain (AID 161).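 Also: 0% = growth of cultures given vehicle only.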 The conditions noted are these: S. cerevisiae sgs1 mgt1 strain, active compounds read high; at 50.0 µM unless noted. In short, it runs like this:
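Yeast cells carrying a defined DNA-repair defect were exposed to test compounds. Growth inhibition was measured relative to vehicle-treated controls.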

Experiment [4] can be described thus: NCI Yeast Anticancer Drug Screen. Data for the cln2 rad14 strain (AID 165).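 Also: 0% = growth equal to vehicle treated cultures.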 Conditions: S. cerevisiae cln2 rad14 strain, active compounds read high; at 50.0 µM unless noted. In short, it runs like this: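 Readout is yeast growth inhibition versus vehicle-treated controls, using a strain with cln2 and rad14 alterations exposed to compound.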
Experiment [5] in a line: NCI Yeast Anticancer Drug Screen. Data for the bub3 strain (AID 167). The conditions noted are these: S. cerevisiae bub3 mutant strain, active compounds read high; at 50.0 µM unless noted. In short, it runs like this: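 Compounds were applied to a genetically altered yeast strain carrying a cell-cycle control defect. Growth inhibition was scored against vehicle-treated controls.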

The nature of experiment [6]: NCI Yeast Anticancer Drug Screen. Data for the mlh1 rad18 strain (AID 175). Conditions: S. cerevisiae mlh1 rad18 strain growth inhibition, active compounds read high; at 50.0 µM unless noted. In short, it runs like this: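 Genetically defined yeast (DNA repair-deficient) exposed to compounds; growth inhibition determined relative to vehicle.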

Consider `O=C1CCC2OC3CCC(=O)N3CN12` (configuration not stated), for which the growth inhibition in experiment [1] was 9.8%; in experiment [2], 8%; in experiment [3] it was 6.55%; in experiment [4] it was -11.3%; in experiment [5] it was 4.95%; in experiment [6] it was -3.6%.

Take `CCCCCC1CC(=O)NC1C(=O)O` (configuration not stated): the growth inhibition in experiment [1] is -2.75%; in experiment [2], 1.25%; in experiment [3], -10.8%; in experiment [4] it was -8.8%; in experiment [5], -1.15%; in experiment [6], -8.95%.

Turning to `Cc1cn(C2CC(ON)C(CO)O2)c(=O)[nH]c1=O` (configuration not stated), the growth inhibition was -8.1% in experiment [1]; -1.15% in experiment [2]; 23.2% in experiment [3]; 13.9% in experiment [4]; 6.25% in experiment [5]; -48% in experiment [6].

For the compound `OCC[P+](c1ccccc1)(c1ccccc1)c1ccccc1`, the growth inhibition in experiment [1] was 17.6%; in experiment [2] it was 12.1%; in experiment [3], -6.2%; in experiment [4] it was 16.4%; in experiment [5] it was -6.05%; in experiment [6], -11.3%.

In the case of `CN(C)c1ccc(C(c2ccc(C(c3ccc(N(C)C)cc3)c3ccc(N(C)C)cc3)cc2)c2ccc(N(C)C)cc2)cc1`, the growth inhibition is -6.55% in experiment [1]; 4.8% in experiment [2]; -22.1% in experiment [3]; -0.8% in experiment [4]; -10.8% in experiment [5]; 14.6% in experiment [6].

Regarding `O=C(Nc1ccc(C(=O)O)cc1)Nc1cccc(Cl)c1`, the growth inhibition is -6.15% in experiment [1]; 2.1% in experiment [2]; -9.55% in experiment [3]; -14.3% in experiment [4]; 0.65% in experiment [5]; 7.4% in experiment [6].

With `CN(C=O)c1c(F)cc(N=Nc2ccccc2)cc1F`, the growth inhibition in experiment [1] is 2.8%; in experiment [2], 1.15%; in experiment [3], 6.65%; in experiment [4], -16.1%; in experiment [5] it was 2.25%; in experiment [6], 9.7%.

On to `O=C1/C(=C/c2ccc(Cl)cc2)CCC1CN1CCOCC1` (configuration not stated), for which the growth inhibition is 89.8% (active) in experiment [1]; 92.2% (active) in experiment [2]; 89.2% (active) in experiment [3]; 92.3% (active) in experiment [4]; 91.1% (active) in experiment [5]; 92% (active) in experiment [6].

With `COc1cccc(C)c1O`, the growth inhibition was 9.8% in experiment [1]; -7.35% in experiment [2]; -7.8% in experiment [3]; 6.55% in experiment [4]; 20.6% in experiment [5]; 3.3% in experiment [6].

Regarding `O=CC[C@]12CC(=O)OC(C=CC13OCCO3)C2`, the growth inhibition in experiment [1] was 6.55%; in experiment [2] it was -9.4%; in experiment [3] it was -16.7%; in experiment [4] it was 17.6%; in experiment [5] it was 13.4%; in experiment [6], 9.05%.

Regarding `S=C(NC1CCCCC1)SSSSC(=S)NC1CCCCC1`, the growth inhibition was 15.7% in experiment [1]; 5% in experiment [2]; 22.2% in experiment [3]; 9.55% in experiment [4]; 13.9% in experiment [5]; 20.2% in experiment [6].

With `Cc1cccc(C)c1NC(=S)N/C=C(\C#N)C(N)=O`, the growth inhibition in experiment [1] is -53.2%; in experiment [2], -72.2%; in experiment [3], -25%; in experiment [4] it was -21.6%; in experiment [5], -8.65%; in experiment [6], -49.4%.

As to `COC(=O)[C@]1(c2ccc(N(C)C)cc2OC)C[C@@H]2CCCN(CCc3c1[nH]c1ccccc31)C2`, the growth inhibition was -5.8% in experiment [1]; -4.35% in experiment [2]; -11.5% in experiment [3]; 18.4% in experiment [4]; -0.65% in experiment [5]; 21.6% in experiment [6].

With `Nc1ccccc1SC(CC(=O)c1ccc(-c2ccccc2)cc1)c1ccco1` (configuration not stated), the growth inhibition in experiment [1] was -18.4%; in experiment [2], -30.6%; in experiment [3], 17%; in experiment [4] it was -9.2%; in experiment [5] it was -7.6%; in experiment [6], -31.7%.

For the compound `OCC12OCC(C=CC1O)O2` (configuration not stated), the growth inhibition in experiment [1] was -13.2%; in experiment [2] it was 17.1%; in experiment [3], -4.65%; in experiment [4], 1.2%; in experiment [5] it was -0.15%; in experiment [6] it was -8.5%.

As to `O=C(N/N=C(\c1nc2ccc(Cl)cc2[nH]c1=O)C(O)c1ccccc1Cl)c1ccncc1` (configuration not stated), the growth inhibition is 16.6% in experiment [1]; 20% in experiment [2]; 8.7% in experiment [3]; 18.7% in experiment [4]; 30.9% in experiment [5]; 37% in experiment [6].

With `CN(C)c1ccc(C2NC(=S)NC3=C2CCCC3)cc1` (configuration not stated), the growth inhibition in experiment [1] is -15.1%; in experiment [2], -15.6%; in experiment [3] it was 5%; in experiment [4] it was -20.6%; in experiment [5], 22.8%; in experiment [6], 14.6%.

Consider `CCCCCCn1ncc2c(N)ncnc21`, for which the growth inhibition in experiment [1] was 10.4%; in experiment [2] it was 6.85%; in experiment [3], -1.3%; in experiment [4] it was -4%; in experiment [5], 29.8%; in experiment [6] it was -1.3%.

In the case of `CC(CC(O)C(=O)O)CC(C)(C)C` (configuration not stated), the growth inhibition in experiment [1] is -5.95%; in experiment [2], 8.7%; in experiment [3], -7.15%; in experiment [4], -7.3%; in experiment [5], 22.3%; in experiment [6] it was 2.6%.

For the compound `COc1cc2c[n+](C)c3c4cc(OC)c(OC)cc4c(OCc4ccccc4)cc3c2cc1OC`, the growth inhibition in experiment [1] was 86% (active); in experiment [2], 89.8% (active); in experiment [3] it was 88.1% (active); in experiment [4], 88.7% (active); in experiment [5], 87.5% (active); in experiment [6], 91.2% (active).

As for `CC(=O)C(C)(CC#N)C(CC=O)CCC#N` (configuration not stated), the growth inhibition in experiment [1] was 15.9%; in experiment [2], 4.7%; in experiment [3] it was 10.2%; in experiment [4], -1.45%; in experiment [5], 14%; in experiment [6] it was -1%.

As for `O=C(O)C(NCCCCCNC(C(=O)O)c1ccccc1)c1ccccc1` (configuration not stated), the growth inhibition in experiment [1] is 15.8%; in experiment [2], 21.2%; in experiment [3], 15.9%; in experiment [4] it was 24.9%; in experiment [5], 13.9%; in experiment [6], 24.6%.
